Laboratory results from PubChem BioAssay (EPA / NIEHS).
Values joined by “and” are separate entries in the source; they are usually repeats but may differ in a detail not shown here. Equal values may be shown once. The source holds several records for some structures; these can differ, active in one and inactive in another. Active and inactive are the calls of the source. How the source made its calls: active means hit-call score of the fitted dose curve at least 0.9, where 1 is the maximum; inactive means score below 0.9.

How the values were obtained:
[1] = read-out: Urokinase-type plasminogen activator receptor (uPAR), PLAUR (gene 5329); assay: BSK_4H_uPAR: BioMAP Diversity Plus: 4H Assay for Urokinase-type plasminogen activator receptor (uPAR) Biomarker Activity (AID 2283030); settings: primary human endothelial cells (HUVEC); actives raise or lower the signal
Summary of the method: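 Primary human umbilical vein endothelial cells were exposed to chemical for 24 h before cell-surface uPAR was quantified by ELISA. Activity was fitted bidirectionally against the DMSO negative control baseline.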

[2] = read-out: Vascular endothelial growth factor receptor 2 (Homo sapiens) (UniProt P35968); assay: BSK_4H_VEGFRII: BioMAP Diversity Plus: 4H Assay for Vascular endothelial growth factor receptor 2 (VEGFR2) Biomarker Activity (AID 2283031); settings: primary human endothelial cells (HUVEC); actives raise or lower the signal
Summary of the method: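 Primary human umbilical vein endothelial cells in the BioMAP 4H system were dosed with test chemical, and 24 h later VEGFRII was measured by ELISA. Activity was fitted bidirectionally against DMSO as negative control and baseline.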

[3] = read-out: Human Leukocyte Antigen - DR isotype (HLADR), HLA-DRA (gene 3122); assay: BSK_BE3C_HLADR: BioMAP Diversity Plus: BE3C Assay for Human Leukocyte Antigen - DR isotype (HLADR) Biomarker Activity (AID 2283032); settings: primary human bronchial epithelial cells; actives raise or lower the signal
Summary of the method: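 Human primary bronchial epithelial cells in the BE3C system were exposed to chemicals for 24 h, after which HLA-DR levels were quantified by ELISA. Activity was fitted bidirectionally, gain or loss of signal, against DMSO as negative control and baseline.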

[4] = read-out: Vascular cell adhesion molecule 1 (VCAM1), VCAM1 (gene 7412); assay: BSK_4H_VCAM1: BioMAP Diversity Plus: 4H Assay for Vascular cell adhesion molecule 1 (VCAM1) Biomarker Activity (AID 2283033); settings: primary human endothelial cells (HUVEC); actives raise or lower the signal;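 further: cell-surface VCAM-1 protein measured by ELISA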
Summary of the method: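 Primary human umbilical vein endothelial cells were exposed to chemicals for 24 h, after which VCAM-1 was quantified by ELISA. Responses were fitted bidirectionally against DMSO as negative control and activity baseline.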

[5] = read-out: Interferon-gamma inducible Protein 10 (IP10), CXCL10 (gene 3627); assay: BSK_BE3C_IP10: BioMAP Diversity Plus: BE3C Assay for Interferon-gamma inducible Protein 10 (IP10) Biomarker Activity (AID 2283034); settings: primary human bronchial epithelial cells; actives raise or lower the signal
Summary of the method: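 Human primary bronchial epithelial cells were exposed to chemicals for 24 hours, after which IP-10 levels were measured by ELISA. Data were fitted bidirectionally against DMSO, which served as the negative control and activity baseline.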

[6] = read-out: Plasminogen activator inhibitor-1 (PAI1), SERPINE1 (gene 5054); assay: BSK_BE3C_PAI1: BioMAP Diversity Plus: BE3C Assay for Plasminogen activator inhibitor-1 (PAI1) Biomarker Activity (AID 2283037); settings: primary human bronchial epithelial cells; actives raise or lower the signal
Summary of the method: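 Human primary bronchial epithelial cells were exposed to chemical for 24 h, then PAI-1 was quantified by ELISA. Activity was fitted bidirectionally relative to the DMSO negative control baseline.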

[7] = read-out: urokinase plasminogen activator (uPA), PLAU (gene 5328); assay: BSK_BE3C_uPA: BioMAP Diversity Plus: BE3C Assay for urokinase plasminogen activator (uPA) Biomarker Activity (AID 2283038); settings: primary human bronchial epithelial cells; actives raise or lower the signal;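 further: uPA protein level quantified by ELISA in cell cultures; uPA read one day after compound addition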
Summary of the method: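 Human primary bronchial epithelial cells were exposed to chemical for 24 h, then uPA levels were measured by ELISA. Responses were fitted bidirectionally against DMSO as negative control and baseline. Parallel SRB staining of total protein gauged overt cytotoxicity.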

[8] = read-out: Urokinase-type plasminogen activator receptor (uPAR), PLAUR (gene 5329); assay: BSK_BE3C_uPAR: BioMAP Diversity Plus: BE3C Assay for Urokinase-type plasminogen activator receptor (uPAR) Biomarker Activity (AID 2283039); settings: primary human bronchial epithelial cells; actives raise or lower the signal;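 further: cells exposed to compound for one day before measurement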
Summary of the method: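 Primary human bronchial epithelial cells were dosed with chemical and harvested 24 h later; uPAR was quantified by ELISA. Activity was fitted bidirectionally against DMSO as negative control and baseline.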

[9] = read-out: Interleukin-6 (IL6), IL6 (gene 3569); assay: BSK_CASM3C_IL6: BioMAP Diversity Plus: CASM3C Assay for Interleukin-6 (IL6) Biomarker Activity for (AID 2283040); settings: primary human coronary artery smooth muscle cells; actives raise or lower the signal
[10] = read-out: Tissue plasminogen activator (tPA), PLAT (gene 5327); assay: BSK_BE3C_tPA: BioMAP Diversity Plus: BE3C Assay for Tissue plasminogen activator (tPA) Biomarker Activity (AID 2283041); settings: primary human bronchial epithelial cells; actives raise or lower the signal;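 further: tPA level quantified by ELISA one day after compound addition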
Summary of the method: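 Human primary bronchial epithelial cells were dosed with chemical and tPA biomarker levels measured by ELISA 24 hours later. Activity was fitted bidirectionally against DMSO as negative control and baseline.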

[11] = read-out: Interleukin-8 (IL8), CXCL8 (gene 3576); assay: BSK_CASM3C_IL8: BioMAP Diversity Plus: CASM3C Assay for Interleukin-8 (IL8) Biomarker Activity (AID 2283042); settings: primary human coronary artery smooth muscle cells; actives raise or lower the signal;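 further: IL-8 protein level quantified by ELISA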
[12] = read-out: Human Leukocyte Antigen - DR isotype (HLADR), HLA-DRA (gene 3122); assay: BSK_CASM3C_HLADR: BioMAP Diversity Plus: CASM3C Assay for Human Leukocyte Antigen - DR isotype (HLADR) Biomarker Activity (AID 2283043); settings: primary human coronary artery smooth muscle cells; actives raise or lower the signal;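 further: cell-surface HLA-DR protein level quantified by ELISA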
[13] = read-out: Macrophage colony-stimulating factor (MCSF), CSF1 (gene 1435); assay: BSK_CASM3C_MCSF: BioMAP Diversity Plus: CASM3C Assay for Macrophage colony-stimulating factor (MCSF) Biomarker Activity (AID 2283044); settings: primary human coronary artery smooth muscle cells; actives raise or lower the signal;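 further: M-CSF protein amount quantified by ELISA after 24 h exposure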
[14] = read-out: Low-density lipoprotein receptor (LDLR), LDLR (gene 3949); assay: BSK_CASM3C_LDLR: BioMAP Diversity Plus: CASM3C Assay for Low-density lipoprotein receptor (LDLR) Biomarker Activity (AID 2283045); settings: primary human coronary artery smooth muscle cells; actives raise or lower the signal;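 further: LDLR protein level on the cell surface quantified by ELISA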
[15] = read-out: Monocyte Chemoattractant Protein-1 (MCP1), CCL2 (gene 6347); assay: BSK_CASM3C_MCP1: BioMAP Diversity Plus: CASM3C Assay for Monocyte Chemoattractant Protein-1 (MCP1) Biomarker Activity (AID 2283046); settings: primary human coronary artery smooth muscle cells; actives raise or lower the signal;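 further: MCP-1 level quantified by ELISA 24 h after dosing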
[16] = BSK_CASM3C_Proliferation: Cell Proliferation Assessment in the BioMAP Diversity Plus: CASM3C Assay (AID 2283047); settings: primary human coronary artery smooth muscle cells;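 further: sulforhodamine B total protein stain as relative cell number at 560 nm; sub-confluent cells exposed 48 h before staining; fitted both ways against DMSO so gain or loss of cell number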
[17] = read-out: Monokine induced gamma interferon (MIG), CXCL9 (gene 4283); assay: BSK_CASM3C_MIG: BioMAP Diversity Plus: CASM3C Assay for Monokine induced gamma interferon (MIG) Biomarker Activity (AID 2283048); settings: primary human coronary artery smooth muscle cells; actives raise or lower the signal
[18] = read-out: serum amyloid A (SAA), SAA1 (gene 6288); assay: BSK_CASM3C_SAA: BioMAP Diversity Plus: CASM3C Assay for serum amyloid A (SAA) Biomarker Activity (AID 2283049); settings: primary human coronary artery smooth muscle cells; actives raise or lower the signal;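 further: SAA protein level quantified by ELISA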
[19] = read-out: Monokine induced gamma interferon (MIG), CXCL9 (gene 4283); assay: BSK_BE3C_MIG: BioMAP Diversity Plus: BE3C Assay for Monokine induced gamma interferon (MIG) Biomarker Activity (AID 2283035); settings: primary human bronchial epithelial cells; actives raise or lower the signal;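 further: MIG protein measured by ELISA in BE3C cultures after 24 h of dosing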
Summary of the method: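 ELISA read-out of MIG in human lung bronchial epithelial primary cultures, 24 h post-dosing. Bidirectional curve fit vs DMSO baseline.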

[20] = read-out: Transforming growth factor beta 1 (TGFb1), TGFB1 (gene 7040); assay: BSK_BE3C_TGFb1: BioMAP Diversity Plus: BE3C Assay for Transforming growth factor beta 1 (TGFb1) Biomarker Activity (AID 2283036); settings: primary human bronchial epithelial cells; actives raise or lower the signal
Summary of the method: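 Human primary bronchial epithelial cells (BE3C system) were dosed with chemical and TGF-b1 levels measured by ELISA at 24 h. Activity was fitted bidirectionally relative to DMSO negative control as baseline.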

Measured: AC50

O=C(O)C(F)(OC(F)(F)C(F)(OC(F)(F)C(F)(OC(F)(F)C(F)(F)C(F)(F)F)C(F)(F)F)C(F)(F)F)C(F)(F)F (centres undefined)
inactive: [1] | [2] | [3] | [4] | [5] | [6] | [7] | [8] | [9] | [10] | [11] | [12] | [13] | [14] | [15] | [16] | [17] | [18]

O=C(O)C(F)(F)C(F)(F)C(F)F
inactive: [1] | [2] | [3] | [4] | [5] | [19] | [6] | [7] | [8] | [9] | [10] | [11] | [12] | [13] | [14] | [15] | [16] | [17] | [18]
active: [18] 5480 nM

FC(F)(F)C(F)(F)C(F)(F)C(F)(F)C(F)(F)CCI
inactive: [1] | [2] | [3] | [4] | [5] | [6] | [7] | [8] | [9] | [10] | [11] | [12] | [13] | [14] | [15] | [17] | [18]
active: [16] 7.99 µM and 30 µM

CC(CCl)OP(=O)(OC(C)CCl)OC(C)CCl (centres undefined)
inactive: [1] | [2] | [3] | [4] | [5] | [20] | [6] | [7] | [8] | [9] | [10] | [11] | [12] | [14] | [16] | [17] | [18]
active: [13] 39.8 nM | [15] 19.1 nM

CCc1c(Br)c(Br)c(Br)c(Br)c1Br
inactive: [1] | [2] | [3] | [4] | [5] | [20] | [6] | [7] | [8] | [9] | [10] | [11] | [12] | [13] | [14] | [15] | [16] | [17] | [18]
